Synaptosome phagocytic index data for 36 molecules are collected here from the supplement of paper PMC12339681.

Where a name gives a salt, the structure may show the parent alone.

The experiment relates to PBMC-derived induced microglia-like cells (piMGLC). The experiment is described as follows: synaptosome phagocytic index relative to DMSO control (fraction of DMSO); higher = more phagocytosis. The note with it: concentration: 10 uM (2 uM for compounds listed in Table S2); pretreatment time: 24 h; assay time: 3 h.
As for `Nc1nc(NC2CC2)c2ncn([C@H]3C=C[C@@H](CO)C3)c2n1` [Abacavir], the synaptosome phagocytic index was found to be 1.15. In the case of `C[C@]12CCCN1CC1=NNC(=O)c3cc(F)cc4[nH]c2c1c34` [Pamiparib], the synaptosome phagocytic index came out at 0.861. `CNNCc1ccc(C(=O)NC(C)C)cc1` [Procarbazine_(Hydrochloride)]: the synaptosome phagocytic index was found to be 1.1. As to `NS(=O)(=O)Cc1noc2ccccc12` [Zonisamide], the synaptosome phagocytic index is 0.742. With `CCN(CC)CC(=O)Nc1c(C)cccc1C` [Lidocaine_(hydrochloride)], the synaptosome phagocytic index amounted to 0.925. Regarding `CC(C)[C@H](NC(=O)c1ccc2ccccc2n1)C(=O)N[C@@H](CC(=O)O)C(=O)COc1c(F)cccc1F`, the synaptosome phagocytic index turned out to be 1.14. Next, `C[C@H](N=C(NC#N)Nc1cccc2ncccc12)c1ccccc1`: 0.994; `CC(=O)N[C@@H](CS)C(=O)O` [Acetylcysteine]: 0.86. As for `Cc1ccc(C(=O)c2cc(O)c(O)c([N+](=O)[O-])c2)cc1` [Tolcapone], the synaptosome phagocytic index is 0.526.

`CC[C@@]1(O)C(=O)OCc2c1cc1n(c2=O)Cc2cc3c(CN(C)C)c(O)ccc3nc2-1` [Topotecan_(Hydrochloride)]: the synaptosome phagocytic index was found to be 0.354. In the case of `Cc1c(N)c(=O)n(-c2ccccc2)n1C` [Ampyrone], the synaptosome phagocytic index came out at 0.708.

As for `CO/N=C(\C(=O)N[C@@H]1C(=O)N2C(C(=O)O)=C(COC(C)=O)CS[C@H]12)c1csc(N)n1` [Cefotaxime_(sodium_salt)], the synaptosome phagocytic index was determined as 0.951. As to `Nc1nc(=O)[nH]cc1F` [Flucytosine], the synaptosome phagocytic index was determined as 0.853. For `CN1CCN2c3ncccc3Cc3ccccc3C2C1` (stereo unspecified) [Mirtazapine] the value was 1.1; for `NC(=O)c1ccc(I)c([N+](=O)[O-])c1` [Iniparib], 0.96; for `COc1cc(/C=C/C(=O)NCCn2c(C)cc3ccccc32)cc(OC)c1OC`, 0.832. As to `CCN(CC)Cc1ccc2cc(COC(=O)Nc3ccc(C(=O)NO)cc3)ccc2c1` [Givinostat_(hydrochloride_monohydrate)], the synaptosome phagocytic index is 0.482. Next, `CN1C2CCCC1CC(NC(=O)c1nn(C)c3ccccc13)C2` (stereo unspecified) [Granisetron_(Hydrochloride)]: 0.891. `Cc1ccc(C(=O)NCCCCCC(=O)Nc2ccccc2N)cc1`: the synaptosome phagocytic index was found to be 0.694. In the case of `CCCN[C@H]1CCc2nc(N)sc2C1` [Pramipexole_(dihydrochloride)], the synaptosome phagocytic index came to 0.906. Consider `Clc1cccc(CN=C2Nc3ccccc3NC23CCNCC3)c1` [Liproxstatin-1], for which the synaptosome phagocytic index came out at 1.31. With `COc1ccc(NS(=O)(=O)c2ccc(N)cc2)nn1` [Sulfamethoxypyridazine], the synaptosome phagocytic index was 1.03. For `Nc1cc(C(F)F)c(-c2nc(N3C4CCC3COC4)nc(N3C4CCC3COC4)n2)cn1` the value was 0.347; for `COC(=O)/C=C/C(=O)OC` [Dimethyl_fumarate], 0.706; for `O=C1Cc2cc(CCN3CCN(c4nsc5ccccc45)CC3)c(Cl)cc2N1` [Ziprasidone_(hydrochloride_monohydrate)], 0.51. Consider `CC(=O)[C@H]1CC[C@H]2[C@@H]3CCC4=CC(=O)CC[C@]4(C)[C@H]3CC[C@]12C` [Progesterone], for which the synaptosome phagocytic index was found to be 0.761.

On to `CCC(C)n1ncn(-c2ccc(N3CCN(c4ccc(OCC5COC(Cn6cncn6)(c6ccc(Cl)cc6Cl)O5)cc4)CC3)cc2)c1=O` (stereo unspecified) [Itraconazole], for which the synaptosome phagocytic index stood at 0.377. As for `COc1cccc2c1C(=O)c1c(O)c3c(c(O)c1C2=O)C[C@@](O)(C(=O)CO)C[C@@H]3O[C@H]1C[C@H](N)[C@@H](O)[C@H](C)O1` [Epirubicin_(hydrochloride)], the synaptosome phagocytic index came to 0.904.

As to `Cc1ccccc1C(OCCN(C)C)c1ccccc1` (stereo unspecified) [Orphenadrine_(citrate)], the synaptosome phagocytic index was 1.23. Consider `CN(C)CC(c1ccc(O)cc1)C1(O)CCCCC1` (stereo unspecified) [Desvenlafaxine_(succinate_hydrate)], for which the synaptosome phagocytic index is 1.11. For `CC(C)(Sc1cc(C(C)(C)C)c(O)c(C(C)(C)C)c1)Sc1cc(C(C)(C)C)c(O)c(C(C)(C)C)c1` [Probucol], the synaptosome phagocytic index was 0.859.

Consider `CN[C@@H]1[C@H](O[C@H]2[C@H](O[C@H]3[C@H](O)[C@@H](O)[C@H](N=C(N)N)[C@@H](O)[C@@H]3N=C(N)N)O[C@@H](C)[C@]2(O)C=O)O[C@@H](CO)[C@H](O)[C@H]1O` [Streptomycin_(sulfate)], for which the synaptosome phagocytic index was determined as 0.697. With `C[C@H](c1ccc(F)cc1CCCC(=O)O)N(c1cc(F)ccc1F)S(=O)(=O)c1ccc(Cl)cc1`, the synaptosome phagocytic index was 0.385.

In the case of `Cc1cnc(NC(=O)C2=C(O)c3ccccc3S(=O)(=O)N2C)s1` [Meloxicam], the synaptosome phagocytic index worked out at 0.731. Take `O=C1CCc2ccc(OCCCCN3CCN(c4cccc(Cl)c4Cl)CC3)cc2N1` [Aripiprazole]: the synaptosome phagocytic index came to 0.885. On to `CCCCCCCCCC(=O)OCCN1CCN(CCCN2c3ccccc3Sc3ccc(C(F)(F)F)cc32)CC1` [Fluphenazine_decanoate], for which the synaptosome phagocytic index worked out at 1.03.
